# Data: PubChem BioAssay (NCI)
# The panel holds about 83,000 compounds, 20% with a hit somewhere; the sample as a whole holds those more often.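 Single-concentration screen, 48 h exposure, 96-well plates. Endpoint: percent growth. Below 10 = active.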 A number with no mark means an inactive call. Active and inactive are the calls of the source.
# Key:
# Experiment in all cases: NCI-60 one-dose screen, 48 h (100 = growth as untreated, 0 = no growth, -100 = all killed)
# [1] = test system: SR leukemia; conditions: 10 µM unless noted
# [2] = test system: RPMI-8226 leukemia; conditions: 10 µM unless noted
# [3] = test system: OVCAR-8 ovarian; conditions: 10 µM unless noted
# [4] = test system: OVCAR-5 ovarian; conditions: 10 µM unless noted
# [5] = test system: OVCAR-4 ovarian; conditions: 10 µM unless noted
# [6] = test system: SK-OV-3 ovarian; conditions: 10 µM unless noted
# [7] = test system: IGROV1 ovarian; conditions: 10 µM unless noted
# [8] = test system: OVCAR-3 ovarian; conditions: 10 µM unless noted
# [9] = test system: NCI/ADR-RES ovarian; conditions: 10 µM unless noted
# [10] = test system: BT-549 breast; conditions: 10 µM unless noted
# [11] = test system: MDA-MB-435 melanoma; conditions: 10 µM unless noted
# [12] = test system: SW-620 colon; conditions: 10 µM unless noted
# [13] = test system: MCF7 breast; conditions: 10 µM unless noted
# [14] = test system: HCT-116 colon; conditions: 10 µM unless noted
# [15] = test system: HCC-2998 colon; conditions: 10 µM
# [16] = test system: KM12 colon; conditions: 10 µM unless noted
# [17] = test system: T-47D breast; conditions: 10 µM unless noted
# [18] = test system: HS 578T breast; conditions: 10 µM
Structure (SMILES),growth [1],growth [2],growth [3],growth [4],growth [5],growth [6],growth [7],growth [8],growth [9],growth [10],growth [11],growth [12],growth [13],growth [14],growth [15],growth [16],growth [17],growth [18]
COc1cc(OC)c(/C=C/S(=O)(=O)Cc2ccc(OC)c(NCC(=O)O)c2)c(OC)c1,10.7%,25.6%,15.4%,49.1%,60.1%,15.8%,22.6%,35.9%,9.1% (active),6.04% (active),-30.5% (active),24.5%,13.1%,6.42% (active),5.81% (active),5.06% (active),–,–
Cc1cc(-c2cc(OC(=O)c3ccccc3)ccc2Cl)cc2nnc(Nc3ccc(OCCN4CCCC4)cc3)nc12,0.433% (active),74.4%,68.6%,81%,-40.5% (active),52.6%,69.4%,86.3%,110%,110%,-70.6% (active),105%,3.92% (active),55.5%,109%,90.5%,–,–
CCCNC(=O)c1cn2ncnc(Nc3cc(C(=O)NC4CC4)ccc3C)c2c1C,73.6%,75.9%,77.8%,17.6%,92.1%,70.5%,42.4%,103%,66.9%,–,89.9%,39%,83.6%,101%,–,99.6%,65.3%,–
CC[C@H](Nc1ncnc2nc[nH]c12)c1nc2cccc(F)c2c(=O)n1-c1ccccc1,72.8%,78.9%,60.6%,61.8%,95.7%,-4.44% (active),8.8% (active),48.7%,83%,–,82.6%,78.3%,54.4%,65.5%,85.9%,84.6%,-4.25% (active),–
COc1ccc(F)c(F)c1C(=O)c1cnc(NC2CCN(S(C)(=O)=O)CC2)nc1N,2.64% (active),0.261% (active),7.37% (active),12.6%,8.36% (active),11.9%,10.2%,13.1%,1.6% (active),-11.8% (active),-33.3% (active),0.808% (active),2.53% (active),–,-26.5% (active),4.84% (active),-3.23% (active),–
O=C1C=CC2(NN=C(c3ccccc3)N2c2ccc(Cl)cc2)c2cccc(O)c21 (stereo unspecified),36.8%,64%,43.4%,47.6%,43.3%,102%,66.7%,13.5%,45.1%,–,-91.5% (active),52.5%,45.4%,26.1%,64.4%,58.6%,87.2%,–
CCN(CC)CCNC(=O)c1c(C)[nH]c(/C=C2\C(=O)Nc3ccc(F)cc32)c1C,-9.44% (active),-10.3% (active),1.47% (active),35%,23.9%,26.9%,24.6%,67.9%,18.4%,20.2%,3.92% (active),-2.88% (active),7.17% (active),-59.4% (active),1.98% (active),4.04% (active),–,–
C=CCn1c(=O)c2cnc(Nc3ccc(N4CCN(C)CC4)cc3)nc2n1-c1cccc(C(C)(C)O)n1,4.58% (active),10.1%,8.75% (active),25.1%,20.2%,-1.76% (active),3.06% (active),-8.58% (active),25.1%,1.3% (active),-61.7% (active),14.6%,15.7%,–,9.01% (active),0.327% (active),36.4%,–
ClCc1ccc(-c2ccc(Cn3cnc4c(Cl)nc(Cl)nc43)cc2)cc1,8.65% (active),-47.4% (active),-40% (active),57.8%,21.7%,87.8%,-64.4% (active),-93.1% (active),20.8%,–,4.56% (active),-31.6% (active),-31.8% (active),-59.6% (active),–,-66.9% (active),-23.5% (active),–
COc1cc2c(cc1OCCCCCCN1CCN(c3ncnc4ccccc34)CC1)N=CC1CCCN1C2=O (stereo unspecified),-29.6% (active),-47.4% (active),-12.1% (active),10.2%,-14.4% (active),20.7%,1.08% (active),-6.78% (active),6.93% (active),–,-77.1% (active),-19.1% (active),11.2%,3.4% (active),–,–,6.98% (active),–
COC(=O)C1=C(C(=O)OC)C23C=C(C)C1C2=C(C)C1(CC1)[C@@](C)(O)C3=O (stereo partly specified),66.6%,92.3%,12.7%,-3.58% (active),1.65% (active),-21.6% (active),–,-2.36% (active),-3.49% (active),-35.7% (active),-18.2% (active),78.1%,11.3%,5.3% (active),-22.1% (active),29.6%,-3.03% (active),23.2%
COc1cnc2c(c1)C(=O)c1c-2n(CCCN2CCOCC2)c(=O)c2cc(Cl)ccc12,7.63% (active),9.78% (active),32.8%,69.1%,41.6%,10.7%,–,25.8%,19.2%,43.6%,47.5%,21.3%,10.4%,–,53.6%,32.7%,–,79.2%
CCn1c(-c2nonc2N)nc2c(C#CC(C)(C)O)ncc(OC[C@H]3CCCNC3)c21,29.3%,91.7%,70.6%,108%,68.5%,15%,23.9%,41.3%,–,49.6%,75.3%,46.1%,15.6%,44.5%,81.4%,35.9%,66.7%,–
CO/C=C/C(=O)c1cc2cnc3c(=N)cc(NC(=O)C(C)C)c([nH]1)c23,-24% (active),-38.1% (active),0.655% (active),-16.3% (active),-10.7% (active),-25.7% (active),–,-45.1% (active),-9.63% (active),-58.9% (active),-27.5% (active),-47.8% (active),1.14% (active),-55.4% (active),-21% (active),-23.9% (active),-53.1% (active),-6.02% (active)
CC(=O)c1cnc2ccc(-c3cc(Cl)c(O)c(Cl)c3)nc2c1NC1CCC(CN(C)C)CC1 (stereo unspecified),-16% [2.5 µM] (active),-24.3% [2.5 µM] (active),-22.9% [2.5 µM] (active),2.38% [2.5 µM] (active),-9.08% [2.5 µM] (active),-32.6% [2.5 µM] (active),-17.3% [2.5 µM] (active),2.02% [2.5 µM] (active),–,-44.9% [2.5 µM] (active),-37.2% [2.5 µM] (active),6.12% [2.5 µM] (active),-4.22% [2.5 µM] (active),-2.49% [2.5 µM] (active),–,-2.64% [2.5 µM] (active),-22.9% [2.5 µM] (active),–
COC(=O)[C@]12CC[C@@H](C)[C@H](C)[C@@H]1C1=CC[C@@H]3[C@@]4(C)C[C@@H](OC(=O)/C=C/c5ccccc5)[C@H](O)[C@@](C)(CO)[C@@H]4[C@H](O)C[C@@]3(C)[C@]1(C)CC2,-18.4% (active),9.79% (active),14.6%,-27.6% (active),23.3%,41.9%,–,-37.1% (active),7.34% (active),34.4%,11.5%,-58.6% (active),14.3%,-56.4% (active),-41.8% (active),-2.35% (active),13.2%,-0.549% (active)
CCc1nc2ccc(Cc3ccc(C(=O)NO)cc3)cc2c(=O)n1CCc1ccccc1,2.05% (active),6.11% (active),-31% (active),1.71% (active),-7.64% (active),-26.9% (active),–,-37.1% (active),-17.3% (active),-31.2% (active),-73.7% (active),-27.2% (active),4.69% (active),-55% (active),-74.8% (active),-58.9% (active),–,14.9%
COC(=O)N[C@@H](C)CNc1nccc(-c2cn(C(C)C)nc2-c2cc(Cl)cc(NS(C)(=O)=O)c2F)n1,51.7%,113%,72.5%,42.9%,71.4%,22.8%,42.2%,87%,–,72.9%,25.5%,52.7%,95.2%,19.5%,69.6%,69.7%,79.3%,–
CCCCCCCCCNCCCCCCCCC,-22.9% (active),-22.4% (active),73.5%,63.5%,29.2%,92.6%,–,86%,68.3%,–,47.6%,41.5%,13.4%,20.2%,23.8%,22.6%,57.7%,83.7%
